Source: PubChem
D2 PAM-1: D2 dopamine receptor (human) potentiation; HEK293 T-REx D2, calcium flux, EC20 dopamine potentiation; potentiation, % at 10 µM; 340,000 tested, 0.34% active; AID 485347;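 active means potentiation over 3 SD above the plate norm, cut at about 30% in these data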; further: 0% is about no effect
Target sequence (P14416 whole entry, looked up): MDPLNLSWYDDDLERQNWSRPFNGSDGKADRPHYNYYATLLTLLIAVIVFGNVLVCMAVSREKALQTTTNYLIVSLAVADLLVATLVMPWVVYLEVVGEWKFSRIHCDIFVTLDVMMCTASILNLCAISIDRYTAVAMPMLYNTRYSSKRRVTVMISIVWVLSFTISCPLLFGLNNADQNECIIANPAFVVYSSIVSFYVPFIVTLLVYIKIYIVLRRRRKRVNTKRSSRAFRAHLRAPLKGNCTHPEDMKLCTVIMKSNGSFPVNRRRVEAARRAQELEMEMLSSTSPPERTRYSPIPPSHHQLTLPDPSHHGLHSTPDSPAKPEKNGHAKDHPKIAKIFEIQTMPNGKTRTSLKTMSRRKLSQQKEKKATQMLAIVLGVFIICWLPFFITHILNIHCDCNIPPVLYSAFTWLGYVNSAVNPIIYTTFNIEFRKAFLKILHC
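Cells plated with tetracycline inducer and held overnight at 30 C; calcium dye loaded 30–90 min at room temperature; baseline taken, compound added and read 180 s; EC20 dopamine then added and read 180 s.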
D2 ag-1: activates the human D2 dopamine receptor; HEK293 T-REx D2 cells, calcium flux agonist mode; activation, % at 2 µM; AID 485358; 340,000 tested, 0.53% active;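 active means activation over 3 SD above normal in the single-dose calcium agonist read, cut at about 30% in these data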; further: 0% is about no effect
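Calcium-flux readout, 1 cycle/sec over 180 s following compound pin transfer, in inducible HEK293 Trex D2 cells (force-coupled); dopamine controls included. Positive calcium responses during this window marked compounds as potential agonists.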
D2 antagonist: D2 dopamine receptor (human) antagonism; HEK293 TREx D2 cells, calcium flux, dopamine EC80; inhibition, % at 10 µM; 340,000 tested, 2% active; AID 485344; in the data active means inhibition above about 30%; inactive means below that, where a call was filed; further: 0% is about no effect
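Cells plated overnight at 30 C with tetracycline; no-wash calcium dye, 30–90 min RT; 10 s baseline; compound pinned; 180 s read; EC80 dopamine added; another 180 s read.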
D2 PAM-2: positive allosteric modulators of human D2 dopamine receptor; potentiation, % (test concentration not listed); DiscoveRx D2 beta-arrestin cells, luminescence, 90 min; 100% = 57 uM dopamine signal; P14416; 360,000 tested, 0.23% active; in the data active means potentiation above about 50%
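PathHunter D2 cells, attached overnight at 37 deg C, received compound in DMSO plus dopamine at EC20 (50 nM final) for 90 min at 37 deg C. Beta-arrestin recruitment was read as luminescence after 1 h with detection reagent at ambient temperature.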
D2 ag-2: human D2 receptor agonism in beta-arrestin assay; P14416; DiscoveRx PathHunter D2 beta-arrestin, luminescence, 90 min; 100% = 57 uM dopamine signal; activation, % (test concentration not listed); 360,000 tested, 0.084% active; AID 624465; in the data active means activation above about 40%
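Agonist mode: compounds alone added to overnight-plated D2 PathHunter cells for 90 min at 37 C, with 57 uM final dopamine (EC100) defining full response. Beta-arrestin recruitment detected by chemiluminescent reagent, read after 1 h at ambient temperature.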
The depositor's hits bear a star; ? = inconclusive; nt = no result shown. Compounds with a hit are over-represented: about 2.4% of the library has one in this group of screens.

SMILES	D2 PAM-1	D2 ag-1	D2 antagonist	D2 PAM-2	D2 ag-2
Cc1ccc(S(=O)(=O)N2CCN(CC(=O)N3CCOCC3)CC2)cc1	10	0	-6	-3	-8
COCCn1c(=O)[nH]c2cc(C(=O)Nc3cccc(F)c3)ccc2c1=O	-18	40*	20	-7	3
CC(C)(C)c1ccc(O)c(N=Cc2cc(Br)ccc2O)c1	3	0	9	0	-1
Cc1ccccc1-c1noc(N)c1C#N	-8	0	13	76*	13
CCCSc1nc(=S)n(Cc2ccccc2)c(C)c1C(C)=O	-8	-1	43*	-4	6
Cc1ccc(Nc2c3c(nc4nncn24)CCC3)c(C)c1	13	0	nt	nt	nt
CCOC(=O)c1[nH]c(C)c(CCC(=O)N2CCN(c3cc(C)ccc3C)CC2)c1C	0	1	nt	nt	nt
Cn1nnnc1Sc1ncnc2scc(-c3ccccc3)c12	7	0	5	-3	-5
Brc1ccc(NC2=Nc3ccccc3CC2)cc1	-14	1	8	-8	0
CCCCC1=CC2=C(c3ccco3)C(=O)C(C)(OC(=O)c3ccc(OC)cc3)C(=O)C2=CN1Cc1ccc2c(c1)OCO2 (stereo not given)	0	0	33*	-16	0
CCN(CC(=O)Nc1c(F)cccc1F)C(=O)Cc1sc(C)nc1-c1ccc(F)cc1	17	-1	-3	11	-3
O=C(COC(=O)Cc1ccsc1)Nc1ccccc1	6	0	1	-2	1
Cc1cccc(CN2CCN(CC(=O)Nc3c(C)cccc3C)S2(=O)=O)c1	5	0	nt	nt	nt
Cc1ccc(/C=C/C(=O)Nc2ncc(C)s2)o1	8	0	-4	25	10
Cc1ccc(NC(=O)COc2coc(CN3CCN(c4ccccc4)CC3)cc2=O)cc1	-6	11	9	-10	1
CC(C)OC(=O)c1ccc(NC(=O)c2cncc(Br)c2)cc1	4	1	45*	4	1
Cc1ccc(S(=O)(=O)N(C)C)cc1NC(=S)NC(C)CCCC(C)C (stereo not given)	-23	0	75*	-41	4
O=C(O)c1cccc(-n2c(-c3cnccn3)n[nH]c2=S)c1	-15	2	30*	-7	1
CCOC(=O)N1CCN(C(=O)C(=O)Nc2sc3c(c2C(N)=O)CC(C)(C)OC3)CC1	5	0	33*	7	-1
O=C(Nc1nc2ccc(S(=O)(=O)N3CCCC3)cc2s1)c1cccs1	6	0	-21	-28	-2
CN(C)C(CNC(=O)c1cccc(C(F)(F)F)c1)c1ccco1 (stereo not given)	-33	0	31*	-6	-5
Nc1nc(-c2ccc(Cl)cc2)cn1N	5	0	30*	-6	-3
O=c1cc(N2CCCC2)[nH]c(=O)n1-c1ccc(Cl)cc1	-5	0	1	-5	-6
CCOC(=O)c1c(NC(C)=O)sc2c(O)c(Br)cc(Br)c12	7	0	36*	13	2
CCc1c(-c2ccccc2)nc2ccccc2c1C(=O)NCc1ccc(C)cc1	-10	0	nt	nt	nt
SMILES	D2 PAM-1	D2 ag-1	D2 antagonist	D2 PAM-2	D2 ag-2
Cc1cc(C(=O)N2CCN(S(=O)(=O)c3ccccc3F)CC2)c(C)o1	47*	0	-2	-2	2
C=CCN(C)CC/C=C1\c2ccccc2CSc2ccccc21	-23	1	68*	-32	-2
COc1ccc(C(C(=O)NC2CCCC2)N(CCC(C)C)C(=O)CCC(=O)Nc2cc(C)on2)cc1 (stereo not given)	3	-1	35*	2	2
CC(=O)N1N=C(c2cccnc2)OC1c1ccc(C(C)C)cc1 (stereo not given)	27	0	55*	7	2
Cc1nonc1C(=O)N/N=C/c1cccc(O)c1	15	-1	33*	-1	-5
CCOC(=O)c1cc2occc2n1Cc1ccc(F)cc1	-14	0	34*	-5	-4
CCOc1ccc(-c2c(C(=O)N/N=C/c3cccs3)nnn2-c2nonc2N)cc1	23	1	16	-9	?
CN1CCN(c2nc(-c3cccs3)cc(C(F)(F)F)n2)CC1	-15	-1	32*	-23	-1
COc1ccccc1C/C(N)=N/OC(=O)c1ccc(C)c([N+](=O)[O-])c1	16	nt	nt	145*	?
CCOC(=O)/C(=C\C=C1/Sc2ccccc2N1CC)C(C)=O	nt	nt	nt	-8	4
N#CC1=C(N)N2C(=C(C#N)C1c1ccc(Br)cc1)Nc1ccccc12 (stereo not given)	2	9	0	2	-4
O=C(Cc1cn2ccsc2n1)OCc1nc2ccccc2s1	-10	-1	-6	-35	-2
Cc1ccc(CN2CCC(c3nc4ccc(Cl)cc4[nH]3)CC2)cc1	-15	0	87*	-31	-1
Cc1ccc(N(CC(=O)NCc2ccc(F)cc2)S(=O)(=O)c2cccs2)cc1	-12	1	46*	1	3
O=C(Nc1cc(S(=O)(=O)N2CCOCC2)ccc1N1CCCC1)C1CC1	5	2	54*	-2	-4
COc1cc(C(=O)NCc2ccc3c(c2)CCN3C(=O)c2ccncc2)cc(OC)c1OC	-4	0	nt	nt	nt
Cc1ccc(CN2C(=O)C3(c4ccccc42)N(c2ccc(C)c(Cl)c2)C(=O)CS3(=O)=O)cc1 (stereo not given)	1	0	nt	nt	nt
COc1ccc(/C(N)=N/OC(=O)c2ccc3c(c2)OCO3)cc1	4	1	-30	103*	?
COc1cccc2sc(N(Cc3cccnc3)C(=O)C3CCCCC3)nc12	-11	28	nt	nt	nt
Cc1cc(NC(=O)COc2coc(CN3CCN(c4ccc(F)cc4)CC3)cc2=O)no1	2	-1	-6	-7	-1
O=C(Nc1c(C(=O)O)oc2ccccc12)c1ccc(C(F)(F)F)cc1	6	0	nt	nt	nt
CCOc1ccc2oc(=O)cc(CN3CCN(c4ccc(OC)cc4)CC3)c2c1	-2	1	nt	nt	nt
CCCCn1c(N)c(N(CC(C)C)C(=O)c2cccc(OCc3ccccc3)c2)c(=O)[nH]c1=O	30*	0	-30	2	-1
O=C(CCN1CCN(c2ccc([N+](=O)[O-])cc2)CC1)c1ccc(Cl)cc1	-8	2	34*	-1	2
Cc1ccc(S(=O)(=O)N2CCOCC2)cc1NC(=O)CNCc1ccc(Cl)cc1Cl	nt	nt	nt	4	1
O=C1c2cccc3c(N4CCCCC4)ccc(c23)C(=O)N1c1ccccc1O	-5	36*	8	-8	-3
CCc1ccc(S(=O)(=O)Nc2ccc(N3CCN(C)CC3)cc2)cc1	-20	1	75*	-23	1
O=C(NC1=NCCS1)c1cc(-c2cccnc2)nc2ccccc12	-2	1	33*	0	-2
